Results taken from PubChem BioAssay.
Active and inactive are the calls of the source.

Tests used:
[1] = test system: Human papillomavirus type 1a protein E7 (residues 44-93); test: small molecules binding HPV E7 44-93 – biochemical, small-molecule microarray, residues 44-93, 635 nm fluorescence, primary screen (AID 1108); conditions: fluorescence 635 nm, higher = more signal;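 also: E7 fragment applied at 1 µg/mL in TBST for 1 h at 4 C; score combines spot fluorescence with its signal to noise ratio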
[2] = hepatitis C replication reporter changes, two-sided – Huh7 cells, luciferase reporter, HCV replication inhibitor project, primary screen (AID 1109); conditions: Huh7 HCV replicon luciferase reporter, 48 h; higher = more signal;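 also: huh7 hepatoma cells harbouring a luciferase neomycin HCV replicon reporter; luciferase luminescence as measure of HCV replicon replication; test concentration not given here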
[3] = molecular target: Left-right determination factor 2 (Homo sapiens) (UniProt O00292); test: small molecules binding LEFTY2 protein – biochemical, small-molecule microarray, 635 nm fluorescence scan, primary screen (AID 1110); conditions: higher = more signal
Chain of Left-right determination factor 2 (Homo sapiens) (O00292 whole entry, looked up): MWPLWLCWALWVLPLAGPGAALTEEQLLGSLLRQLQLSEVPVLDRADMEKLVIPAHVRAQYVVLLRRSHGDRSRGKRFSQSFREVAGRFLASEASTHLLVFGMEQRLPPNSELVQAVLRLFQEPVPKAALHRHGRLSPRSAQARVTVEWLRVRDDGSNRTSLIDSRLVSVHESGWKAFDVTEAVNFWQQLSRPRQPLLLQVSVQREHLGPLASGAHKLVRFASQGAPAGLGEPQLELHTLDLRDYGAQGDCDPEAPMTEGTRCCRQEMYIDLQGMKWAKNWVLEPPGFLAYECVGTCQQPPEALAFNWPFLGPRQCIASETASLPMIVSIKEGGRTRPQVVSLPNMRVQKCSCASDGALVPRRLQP

[4] = molecular target: Calmodulin-1 (Homo sapiens) (UniProt P0DP23); test: small molecules binding calmodulin-1 with EGTA – biochemical, small-molecule microarray, Cy5-labelled CALM1, profiling panel (AID 1111); conditions: Cy5-CALM1 binding fluorescence, higher = more signal;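 also: labelled calmodulin applied in Tris saline Tween buffer holding calcium plus EGTA and DTT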
[5] = molecular target: Calmodulin-1 (Homo sapiens) (UniProt P0DP23); test: small molecules binding Ca-loaded calmodulin-1 – biochemical, small-molecule microarray, Cy5-labelled CALM1, plus calcium, artefact control for SMM control-protein annotation, profiling panel (AID 1112); conditions: Cy5-CALM1 binding fluorescence, higher = more signal;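 also: score merges spot fluorescence with signal to noise from triplicate slides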
[6] = probe aWnt5a binding to arrayed compounds – biochemical, biotinylated probe, 635/667 nm fluorescence, primary screen (AID 1113); conditions: small-molecule microarray, higher = more signal;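 also: score merges 667 nm fluorescence intensity with signal-to-noise per printed feature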
[7] = probe aShh binding to arrayed compounds – biochemical, biotinylated probe, 635/667 nm fluorescence, primary screen (AID 1114); conditions: small-molecule microarray, higher = more signal;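 also: probe is biotin-labelled aShh protein from a stem cell growth factor screen; measures binding of labelled protein to compounds printed on the slide; score merges feature fluorescence at 667 nm with signal-to-noise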
[8] = probe aNog binding to arrayed compounds – biochemical, biotinylated probe, 635/667 nm fluorescence, primary screen (AID 1115); conditions: small-molecule microarray, higher = more signal;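 also: probe is biotinylated aNog protein used at 0.15 µg/mL for 1 h at 4 C; z-score combines 667 nm fluorescence of each spot with its signal to noise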
[9] = molecular target: Torsin-1A-interacting protein 1 (Homo sapiens) (UniProt Q5JTV8); test: compound microarray binding of lysate hLAP1 – cell lysate, small-molecule microarray, COS7 lysate, 635/667 nm fluorescence, primary screen (AID 1116); conditions: 635 nm fluorescence, higher = more signal
Chain of Torsin-1A-interacting protein 1 (Homo sapiens) (Q5JTV8 whole entry, looked up): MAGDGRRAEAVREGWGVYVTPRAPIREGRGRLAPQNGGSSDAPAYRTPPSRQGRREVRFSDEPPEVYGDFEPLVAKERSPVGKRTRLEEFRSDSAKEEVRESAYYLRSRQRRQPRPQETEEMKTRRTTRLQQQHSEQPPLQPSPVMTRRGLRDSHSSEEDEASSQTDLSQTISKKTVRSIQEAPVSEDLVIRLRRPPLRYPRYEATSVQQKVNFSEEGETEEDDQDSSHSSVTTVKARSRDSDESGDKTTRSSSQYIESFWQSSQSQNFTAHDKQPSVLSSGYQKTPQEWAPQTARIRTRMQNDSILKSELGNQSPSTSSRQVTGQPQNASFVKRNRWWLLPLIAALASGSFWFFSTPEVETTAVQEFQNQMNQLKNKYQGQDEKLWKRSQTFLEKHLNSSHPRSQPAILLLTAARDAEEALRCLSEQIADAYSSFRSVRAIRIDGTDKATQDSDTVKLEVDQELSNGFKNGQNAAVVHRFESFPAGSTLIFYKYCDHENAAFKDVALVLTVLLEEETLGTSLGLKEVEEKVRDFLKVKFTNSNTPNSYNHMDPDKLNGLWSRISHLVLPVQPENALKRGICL

[10] = molecular target: Alpha-bungarotoxin (Bungarus multicinctus) (UniProt P60615); test: compounds binding labelled alpha-BTX control protein – biochemical, small-molecule microarray, Alexa647 label, 635/667 nm fluorescence, artefact control for SMM control protein annotation, profiling panel (AID 1117); conditions: alpha-BTX-A647 binding fluorescence, higher = more signal
Chain of Alpha-bungarotoxin (Bungarus multicinctus) (P60615 whole entry, looked up): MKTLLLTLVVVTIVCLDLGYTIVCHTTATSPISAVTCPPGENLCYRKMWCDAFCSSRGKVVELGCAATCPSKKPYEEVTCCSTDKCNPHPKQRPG

[11] = molecular target: Albumin (Bos taurus) (UniProt P02769); test: compounds binding labelled BSA control protein – biochemical, small-molecule microarray, Alexa647 label, 635/667 nm fluorescence, artefact control for SMM control protein annotation, profiling panel (AID 1118); conditions: BSA-A647 binding, fluorescence 635 nm, higher = more signal;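 also: score merges 667 nm emission intensity and signal-to-noise per printed compound spot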
Chain of Albumin (Bos taurus) (P02769 whole entry, looked up): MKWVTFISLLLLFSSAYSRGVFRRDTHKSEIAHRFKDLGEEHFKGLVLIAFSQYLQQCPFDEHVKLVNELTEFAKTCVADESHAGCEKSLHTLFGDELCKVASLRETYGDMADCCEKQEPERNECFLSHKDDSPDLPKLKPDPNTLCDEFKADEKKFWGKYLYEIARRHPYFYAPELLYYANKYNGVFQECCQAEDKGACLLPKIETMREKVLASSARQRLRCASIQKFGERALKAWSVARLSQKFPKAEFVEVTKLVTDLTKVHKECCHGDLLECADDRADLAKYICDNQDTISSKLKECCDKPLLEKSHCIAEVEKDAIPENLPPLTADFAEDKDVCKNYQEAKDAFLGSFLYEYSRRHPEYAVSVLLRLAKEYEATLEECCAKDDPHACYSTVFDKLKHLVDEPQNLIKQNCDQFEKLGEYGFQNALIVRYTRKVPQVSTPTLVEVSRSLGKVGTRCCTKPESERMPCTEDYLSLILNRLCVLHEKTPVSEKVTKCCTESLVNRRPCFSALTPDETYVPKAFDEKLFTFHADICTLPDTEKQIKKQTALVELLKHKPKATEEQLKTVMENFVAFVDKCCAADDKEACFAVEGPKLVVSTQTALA

[12] = probe aXIP binding to arrayed compounds – biochemical, NeuroSMM set, 635/667 nm fluorescence, primary screen (AID 1119); conditions: small-molecule microarray, higher = more signal, called active from +8 up or from −8 down;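 also: probe is the protein aXip251-270 applied at 1 µg/mL to compound-printed slides; binding of probe to printed compounds measured as 667 nm fluorescence plus signal to noise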
[13] = probe aNOTCH3 binding on compound microarray – biochemical, small-molecule microarray, 635/667 nm fluorescence, primary screen (AID 1120); conditions: higher = more signal;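 also: probe is a biotin-tagged antibody raised against NOTCH3 rather than NOTCH3 protein; score merges spot fluorescence near 667 nm with spot signal to noise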
[14] = probe aNOTCH2 binding on compound microarray – biochemical, small-molecule microarray, 635/667 nm fluorescence, primary screen (AID 1121); conditions: higher = more signal;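 also: score merges feature fluorescence read at 667 nm with its signal to noise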
[15] = molecular target: Carbonic anhydrase 2 (Homo sapiens) (UniProt P00918); test: compounds binding carbonic anhydrase 2 – biochemical, small-molecule microarray, Alexa647-labelled CAII, profiling panel (AID 1122); conditions: CAII-A647 binding fluorescence, higher = more signal
[16] = COS7 lysate on small-molecule microarray, probe aHis, 635 nm (AID 1123); conditions: COS7 cell lysate, fluorescence, higher = more signal;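 also: z-score combines 667nm fluorescence intensity with signal-to-noise per printed compound spot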
[17] = probe aLAP1 signal on lysate-treated microarray – cell lysate, small-molecule microarray, COS7 lysate, primary screen (AID 1124); conditions: probe aLAP1, fluorescence, higher = more signal;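 also: lysate comes from COS7 cells expressing LAP1 and is applied at 0.3 µg/mL; score merges spot fluorescence near 667 nm with signal-to-noise over triplicate slides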
[18] = test system: Sam68 (KHDRBS1); test: compounds binding KHDRBS1 protein – biochemical, small-molecule microarray, 635 nm fluorescence, primary screen (AID 1125); conditions: higher = more signal;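 also: score merges 667 nm channel intensity with signal to noise over triplicate slides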
[19] = test system: Chordin-like protein 2 (CHRDL2); test: compounds binding chordin-like 2 – biochemical, small-molecule microarray, 635 nm fluorescence, primary screen (AID 1126); conditions: fluorescence 635 nm, higher = more signal;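 also: printed compound slides probed with Chrdl2 protein at 4 µg/mL for 1 h at 4 C; score merges 667 nm emission intensity with signal to noise over three replicate slides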
[20] = molecular target: Concanavalin-A (Canavalia ensiformis) (UniProt P02866); test: compounds binding concanavalin A lectin – biochemical, small-molecule microarray, Alexa647 label, 635 nm, artefact control for SMM control protein annotation, primary screen (AID 1127); conditions: ConA-A647 binding fluorescence, higher = more signal;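 also: z combines 667 nm emission intensity with signal-to-noise across three replicate slides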
Chain of Concanavalin-A (Canavalia ensiformis) (P02866 whole entry, looked up): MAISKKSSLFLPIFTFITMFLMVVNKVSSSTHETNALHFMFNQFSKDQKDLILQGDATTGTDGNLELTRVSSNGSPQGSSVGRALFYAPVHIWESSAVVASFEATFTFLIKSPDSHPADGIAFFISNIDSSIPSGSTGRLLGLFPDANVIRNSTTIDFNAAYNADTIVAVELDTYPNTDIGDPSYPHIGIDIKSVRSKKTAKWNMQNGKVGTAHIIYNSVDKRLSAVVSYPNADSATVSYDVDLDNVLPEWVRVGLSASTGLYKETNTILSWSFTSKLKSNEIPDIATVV

Row | Compound | composite z-score [1] | z-score [2] | composite z-score [3] | composite z-score [4] | composite z-score [5] | composite z-score [6] | composite z-score [7] | composite z-score [8] | composite z-score [9] | composite z-score [10] | composite z-score [11] | composite Z-score [12] | composite z-score [13] | composite z-score [14] | composite z-score [15] | composite z-score [16] | composite z-score [17] | composite z-score [18] | composite z-score [19] | composite z-score [20]
1 | [N-]=[N+]=Nc1ccccc1[C@@H]1OC(c2ccc(OCCCO)cc2)=N[C@]1(Cc1ccccc1)C(=O)NCC(O)CO (stereo not given in full) | 0.883 | -1.34 | -0.879 | 2.21 | 1.18 | 0.0189 | 0.4 | -0.4 | 2.95 | 2.56 | 0.937 | 0.66 (inactive) | 0.453 | 0.178 | 0.765 | 3.2 | 1.14 | 0.897 | -0.638 | 0.468
2 | COc1ccc(C(O)C2C=CC3C(=O)N(c4ccccc4)C(=O)C3N2Nc2ccc([N+](=O)[O-])cc2)cc1 (stereo not given) | 0.487 | -0.925 | -0.425 | 1.45 | 0.622 | 0.315 | 0.109 | -0.064 | 1.66 | 1.32 | 0.968 | 1.19 (inactive) | 0.84 | 0.495 | 0.637 | 2.86 | 0.64 | 1.31 | -0.936 | 0.989
3 | C=C(/C(=C/C[C@H](OC(=O)c1ccncc1)c1ccc(CO)o1)c1cc(C(=O)OC)ccc1OC)C(C)C | 1.31 | -0.706 | 0.34 | -0.0383 | -0.748 | 0.0037 | 0.235 | -0.0247 | 0.602 | 0.0818 | 0.0703 | -0.442 (inactive) | -0.0414 | -0.116 | 0.541 | 1.4 | 0.285 | 1.05 | 0.85 | 0.557
4 | COc1ccc([Si](C)(C)[C@H]2[C@H](CCn3cc([C@H](O)c4ccccc4)nn3)O[C@@]3(C(=O)N(Cc4ccc(N5C(=O)c6cccc7cccc5c67)cc4)c4ccccc43)[C@@H]2C)cc1 | 0.0891 | -2.6 | -0.638 | 0.103 | 0.0758 | -0.131 | -0.154 | -0.0065 | 0.112 | 0.0628 | -0.601 | 0.389 (inactive) | -0.165 | -0.14 | 0.193 | 0.769 | 0.838 | 0.131 | -0.803 | 0.115
5 | CCCC[C@@H]1C[C@H]1[C@@H](NC(=O)Cc1ccccc1)c1ccc(-c2ccccc2)cc1 | 1.24 | -0.783 | -0.319 | 0.538 | 0.588 | -0.0276 | 0.0098 | -0.0503 | 0.487 | 0.263 | 0.83 | 0.378 (inactive) | -0.006 | -0.0242 | 0.66 | 2.02 | -0.273 | 0.214 | -0.436 | 0.453
6 | O=C1O[C@H](c2ccccc2)[C@H](c2ccccc2)N2[C@H]1[C@@H](C(=O)O)[C@]1(C(=O)Nc3ccc(C#CC4=CCCCC4)cc31)[C@H]2c1ccc(O)cc1 | 1.33 | -0.955 | 0.658 | -0.461 | -0.283 | -0.0792 | 0.0284 | -0.213 | 0.499 | -0.188 | 0.562 | 0.235 (inactive) | 0.0445 | -0.105 | 0.627 | 1.51 | 0.384 | 0.712 | 0.285 | 0.997
7 | C=CCOC(=O)[C@H]1[C@@H]2C(=O)O[C@@H](c3ccccc3)[C@@H](c3ccccc3)N2[C@@H](c2ccc(OCCOC(=O)[C@H]3C[C@H]4C(=O)N[C@@H](CCCCNC(C)=O)C(=O)N4[C@H]3c3ccc(O)cc3)cc2)[C@]12C(=O)Nc1ccccc12 | 0.94 | -0.103 | 0.594 | 1.03 | 0.328 | -0.124 | 0.157 | 0.0322 | 1.67 | 1.89 | -1.06 | 1.09 (inactive) | 0.0076 | -0.112 | 0.634 | 1.19 | -0.549 | 1.3 | 0.998 | 1.16
8 | C=CC[C@@]1(C(=O)N2CCOCC2)N=C(c2ccc(OCCCO)cc2)O[C@@H]1c1ccccc1CN=[N+]=[N-] | 1.44 | -2.04 | 0.898 | 1.9 | 0.365 | 0.0998 | 0.191 | -0.333 | 1.72 | 0.943 | 0.774 | 0.28 (inactive) | 0.405 | 0.083 | 0.527 | 2.89 | 1.41 | 1.33 | -0.186 | 1.16
9 | CCOC(=O)C[C@H]1[C@H](OC(=O)c2ccc(C(=O)c3ccccc3)cc2)[C@@H](NC(=O)Cc2ccc(OC)cc2)c2cc(OCCCO)ccc2N1C(=O)c1ccccc1 | 0.41 | -1.15 | 0.117 | 0.0574 | 0.425 | 0.112 | -0.237 | 0.0775 | 0.516 | 0.168 | 0.585 | 0.324 (inactive) | 0.0203 | -0.0877 | 0.188 | 0.409 | -0.0137 | 0.428 | -0.0656 | 0.278
10 | [N-]=[N+]=NCc1ccccc1[C@@H]1OC(c2ccc(OCCCO)cc2)=N[C@]1(CCS(=O)(=O)c1ccccc1)C(=O)NCC(O)CO (stereo not given in full) | 0.711 | -1.2 | -0.275 | 2.14 | 0.701 | 0.0799 | 0.0062 | 0.975 | 4.4 | 2.17 | 0.979 | 0.131 (inactive) | 0.13 | 0.208 | 0.526 | 3.18 | 1.01 | 1.29 | -0.563 | 1.18
11 | O=C1NC(=O)C2C1C=CC(C(O)c1c(F)cccc1Cl)N2Nc1ccc(Cl)cc1Cl (stereo not given) | 0.635 | -0.133 | -0.536 | 2.33 | 1.01 | 0.0923 | 0.0782 | 1.42 | 2.71 | 2.76 | 1.04 | 0.122 (inactive) | 0.525 | 0.232 | 0.599 | 3.11 | 1.12 | 0.79 | -0.879 | 0.44
